This passage reports growth results from PubChem BioAssay (NCI).

This is part of a sample that, as a whole, favours compounds with a hit. Of some 83,000 tested, about 20% had one in any assay.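 Plates (96-well) were seeded with cells, treated with compound at one concentration, and incubated for 48 hours before percent growth was determined.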 A number with no mark means an inactive call. The source made the active and inactive calls. The calls were made as follows: active = growth percent below 10; inactive = the rest.

Common to all, as to experiment: NCI-60 one-dose screen, 48 h (100 = growth as untreated, 0 = no growth, -100 = all killed)
Holding throughout (settings): 10 µM unless noted

Assay [1] relates to NCI-H23 lung.
The test system of assay [2] is NCI-H226 lung.
Assay [3] deals with NCI-H322M lung.
Assay [4] concerns HOP-62 NSCLC.
Assay [5] has as its system NCI-H460 lung.
Assay [6] deals with HOP-92 NSCLC.
Assay [7] deals with NCI-H522 lung.
The test system of assay [8] is A549/ATCC NSCLC.
Assay [9] has as its system 786-0 renal.
Assay [10] deals with COLO 205 colon.
In assay [11] the test system is DU-145 prostate.
Assay [12] deals with K-562 leukemia.
Assay [13] concerns MALME-3M melanoma.
Assay [14] concerns MDA-MB-231 breast.
The subject of assay [15] is RXF 393 renal.
Assay [16] has as its system SF-268 CNS.
Assay [17] concerns SF-295 CNS.
For assay [18], the system named is SF-539 CNS.
Assay [19] deals with UACC-257 melanoma.
Assay [20] deals with M14 melanoma.

With `CCC(C)C(N)C(=O)NC(CC(C)C)C(=O)N1CCCC1C(=O)NC(Cc1c[nH]c2ccccc12)C(=O)NC(CCCCN)C(=O)NC(Cc1c[nH]c2ccccc12)C(=O)N1CCCC1C(=O)NC(Cc1c[nH]c2ccccc12)C(=O)NC(Cc1c[nH]c2ccccc12)C(=O)N1CCCC1C(=O)NC(Cc1c[nH]c2ccccc12)C(=O)NC(CCCNC(=N)N)C(=O)NC(CCCNC(=N)N)C(N)=O` (stereo not given), the growth is 104% in assay [1]; 112% in assay [2]; 100% in assay [3]; 103% in [4]; 107% in assay [5]; 86.2% in [6]. Besides, the growth in [7] was 97.7%; in assay [8], 106%; in assay [9], 102%; in assay [10] it was 97.2%; in assay [11], 98.4%; in assay [12], 104%. The growth in [13] was 122%; in assay [14] it was 116%; in assay [15] it was 110%; in assay [16] it was 116%; in assay [17] it was 144%; in assay [18], 110%. Also, the growth in assay [19] is 97.8%; in assay [20], 108%.

As for `CCCCCCCCNC(=O)[C@@H](N)CSCOC(C)=O`, the growth in assay [1] was 87.4%; in assay [2], 104%; in assay [3] it was 89.8%; in [4] it was 66.7%; in assay [5], 72.9%; in [6] it was 122%. The growth in [7] was 90.6%; in assay [8], 84.3%; in assay [9] it was 106%; in assay [10] it was 109%; in assay [11] it was 87.6%; in assay [12] it was 71.8%. Besides, the growth in assay [13] was 114%; in [14] it was 91.9%; in [15] it was 124%; in [16], -31.5% (active); in [17], 102%; in [18], 79.9%. Also, the growth in [19] is 110%; in assay [20], 34.2%.

Take `O=C1OCC2=C1C(c1cccc(F)c1)c1cc3c(cc1N2CCO)CCC3` (stereo not given): the growth in assay [1] is 24.7%; in [2], 39.6%; in assay [3] it was 40.9%; in assay [4], 26.2%; in assay [5], 6.75% (active); in [6], 58.5%. Further, the growth in assay [7] was 11.6%; in [8] it was 17.3%; in assay [9], 32.3%; in [10], -25.6% (active); in assay [11] it was 2.44% (active); in assay [12], 9.4% (active). Moreover, the growth was 50.9% in assay [13]; 26.9% in [14]; 32.3% in assay [15]; 23.3% in [16]; -6.45% (active) in assay [17]; -28.9% (active) in assay [18]. For the same compound, the growth in [19] is 90.1%; in assay [20], 7.72% (active).

For `COc1cc(NC(=O)c2cncnc2Nc2ccc3c(ccn3Cc3cccc(F)c3)c2)cc(OC)c1`, the growth is 79.1% in assay [1]; 80.3% in assay [2]; 84.1% in [3]; 52.7% in assay [4]; 45.9% in [5]; 83.4% in assay [6]. For the same compound, the growth in [7] was 44.3%; in assay [8], 40.4%; in assay [9], 81.1%; in assay [10], 61.3%; in [11], 79.9%; in assay [12], 15.4%. The growth was 71.6% in assay [13]; 57.4% in [14]; 62.5% in assay [15]; 68.9% in assay [16]; 50.4% in assay [17]; 44.4% in [18]. The growth in assay [19] is 72.7%; in assay [20] it was 47.2%.

Consider `Oc1ccc(Cc2ccc(O)c3ncccc23)c2cccnc12`, for which the growth was 9.78% (active) in assay [1]; 12.1% in assay [2]; 9.39% (active) in assay [3]; -2.91% (active) in [4]; 7.23% (active) in assay [5]; -25.9% (active) in [6]. The growth in [7] was -10.8% (active); in [8], 7.38% (active); in assay [9] it was 19%; in [10] it was 71%; in [11], 23.5%; in [12], 9.66% (active). For the same compound, the growth in assay [13] is -14.1% (active); in assay [14] it was 5.46% (active); in assay [15], 9.57% (active); in assay [16] it was 27.5%; in assay [17], -20.5% (active); in [18] it was 14.1%. In addition, the growth in assay [19] is -8.29% (active); in [20], 17%.

As for `O=C(/C=C/c1ccco1)c1ccc(Nc2ccnc3cc(Cl)ccc23)cc1`, the growth in [1] was 82.1%; in [2], 111%; in [3], 39.3%; in assay [4] it was 104%; in [5], 36%; in assay [6], 41.5%. The growth was 81.9% in assay [7]; 62% in assay [8]; 76.6% in assay [9]; 90.4% in [10]; 90.8% in assay [11]; 51.2% in [12]. Further, the growth in assay [13] was 110%; in assay [14], 70.2%; in [15], -28.3% (active); in [16] it was 105%; in assay [17], 72.5%; in [18], 92.1%. For the same compound, the growth in [19] is 97.8%; in [20], 83.3%.

Turning to `CC1(C)CC[C@]2(CO)CC[C@]3(C)C(=CC[C@@H]4[C@@]5(C)CCNCC(C)(C)[C@@H]5CC[C@]43C)[C@@H]2C1`, the growth in assay [1] was 88.4%; in assay [2], 106%; in assay [3] it was 68.9%; in assay [4], 99.3%; in [5] it was 49.5%; in assay [6] it was 64.2%. For the same compound, the growth in assay [7] was 70.7%; in assay [8] it was 85.6%; in assay [9], 84.6%; in [10] it was -44.1% (active); in [11], 81.5%; in assay [12], 7.94% (active). Also, the growth in [13] was 63.1%; in [14], 73.7%; in assay [15], 61.6%; in assay [16], 105%; in assay [17], 97.6%; in assay [18], 85.8%. Also, the growth is 9.86% (active) in [19] and -2.42% (active) in assay [20].

For the compound `CC(C)(C)n1cc(-c2ccnc(NCCNS(=O)(=O)c3cccc4ccccc34)c2)c(-c2cccc(O)c2)n1`, the growth in [1] was 69.7%; in [2] it was 75.3%; in assay [3], 89.6%; in assay [4], 88.2%; in [5], 55.9%; in assay [6], 64.5%. The growth is 61.9% in assay [7]; 62.7% in assay [8]; 64.3% in assay [9]; -33.1% (active) in assay [10]; 83.3% in assay [11]; 15.4% in assay [12]. For the same compound, the growth in assay [13] was 75.7%; in [14], 81.9%; in assay [15], 73.3%; in [16] it was 81.4%; in assay [17], 92.5%; in [18] it was 77.1%. Also, the figures for the growth in assay [19] and in assay [20] were 81.1% and 66.5%, respectively.
